The campaign covered roughly 5,500 compounds. About 2,000 (36%) were called active. Inconclusive results (about 18%) are left out. Cut-off read from the data, not from the text of the source: active = normalized growth mostly below about 0.91 (no sharp cut-off); inconclusive = no clear call, values can overlap the other calls; inactive = mostly above about 0.92. The list shows a part of the results.
Assay: chemical genetic growth profiling, strain panel (AID 1159580);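 note: tested at 20 µM; growth read once vehicle control cultures reached saturation at 30 °C; 1 = growth at the plate median or of vehicle wells; lower values mean less growth of the strain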
Details: S. cerevisiae deletion strains, growth OD

Measured: normalized growth

COc1cc([C@@H]2c3cc4c(c(O)c3C[C@H]3COC(=O)[C@@H]32)OCO4)cc(OC)c1OC
inactive: locus YAL013W, strain DEP1, stronger effect = lower value 0.986 | locus YAL021C, strain ccr4, stronger effect = lower value 0.995 | locus YAL026C, strain drs2, stronger effect = lower value 0.992 | locus YAL030W, strain snc1, stronger effect = lower value 0.986 | locus YBL061C, strain skt5, stronger effect = lower value 0.994 | locus YBR009C, strain hhf1, stronger effect = lower value 0.993 | locus YBR021W, strain FUR4, stronger effect = lower value 1 | locus YBR023C, strain chs3, stronger effect = lower value 0.999 | locus YBR171W, strain sec66, stronger effect = lower value 0.971 | locus YBR229C, strain ROT2, stronger effect = lower value 0.985 | locus YBR231C, strain swc5, stronger effect = lower value 0.977 | locus YBR279W, strain paf1, stronger effect = lower value 0.994 | locus YCL011C, strain gbp2, stronger effect = lower value 0.996 | locus YCL016C, strain dcc1, stronger effect = lower value 1 | locus YCL029C, strain bik1, stronger effect = lower value 0.978 | locus YCL069W, strain vba3, stronger effect = lower value 1 | locus YCR088W, strain abp1, stronger effect = lower value 0.984 | locus YDL005C, strain med2, stronger effect = lower value 0.979 | locus YDL035C, strain GPR1, stronger effect = lower value 0.981 | locus YDL040C, strain nat1, stronger effect = lower value 0.994 | locus YDL074C, strain BRE1, stronger effect = lower value 1.05 | locus YDL101C, strain DUN1, stronger effect = lower value 0.985 | locus YDL134C, strain PPH21, stronger effect = lower value 0.997 | locus YDL185W, strain tfp1, stronger effect = lower value 0.959 | locus YDL192W, strain arf1, stronger effect = lower value 0.972 | locus YDR001C, strain nth1, stronger effect = lower value 0.988 | locus YDR069C, strain doa4, stronger effect = lower value 0.981 | locus YDR101C, strain arx1, stronger effect = lower value 0.995 | locus YDR137W, strain rgp1, stronger effect = lower value 0.993 | locus YDR150W, strain NUM1, stronger effect = lower value 0.973 | locus YDR159W, strain sac3, stronger effect = lower value 0.967 | locus YDR162C, strain NBP2, stronger effect = lower value 0.998 | locus YDR195W, strain ref2 0.93 | locus YDR297W, strain sur2, stronger effect = lower value 0.976 | locus YDR318W, strain mcm21, stronger effect = lower value 0.986 | locus YDR334W, strain swr1, stronger effect = lower value 0.987 | locus YDR335W, strain msn5, stronger effect = lower value 1 | locus YDR388W, stronger effect = lower value 0.991 | locus YDR392W, strain spt3, stronger effect = lower value 0.924 | locus YDR502C, strain sam2, stronger effect = lower value 0.983 | locus YEL003W, strain gim4, stronger effect = lower value 0.983 | locus YEL037C, strain rad23, stronger effect = lower value 0.993 | locus YEL061C, strain CIN8 (second series), stronger effect = lower value 1 | locus YEL061C, strain CIN8, stronger effect = lower value 0.99 | locus YER015W, strain faa2, stronger effect = lower value 1 | locus YER016W, strain bim1, stronger effect = lower value 0.979 | locus YER110C, stronger effect = lower value 0.971 | locus YER111C, strain swi4, stronger effect = lower value 0.989 | locus YER155C, strain BEM2 (second series), stronger effect = lower value 0.96 | locus YER155C, strain BEM2, stronger effect = lower value 0.994 | locus YER167W, strain BCK2, stronger effect = lower value 0.976 | locus YFR010W, strain ubp6, stronger effect = lower value 0.995 | locus YGL078C, strain dbp3, stronger effect = lower value 0.986 | locus YGL086W, strain mad1, stronger effect = lower value 0.982 | locus YGL167C, strain pmr1, stronger effect = lower value 0.991 | locus YGL173C, strain kem1, stronger effect = lower value 0.98 | locus YGL227W, strain vid30, stronger effect = lower value 0.983 | locus YGL240W, strain doc1, stronger effect = lower value 0.961 | locus YGL248W, strain PDE1, stronger effect = lower value 0.988 | locus YGL253W, strain hxk2, stronger effect = lower value 0.994 | locus YGR078C, strain PAC10, stronger effect = lower value 1.03 | locus YGR135W, strain pre9, stronger effect = lower value 1.02 | locus YGR229C, strain SMI1, stronger effect = lower value 1.05 | locus YGR252W, strain gcn5, stronger effect = lower value 1.04 | locus YHR013C, strain ard1, stronger effect = lower value 1 | locus YHR027C, strain rpn1, stronger effect = lower value 0.976 | locus YHR030C, strain SLT2, stronger effect = lower value 0.979 | locus YHR079C, strain IRE1 (second series), stronger effect = lower value 0.983 | locus YHR094C, strain hxt1, stronger effect = lower value 0.974 | locus YHR129C, strain ARP1, stronger effect = lower value 0.993 | locus YHR142W, strain chs7, stronger effect = lower value 1.02 | locus YHR200W, strain rpn10, stronger effect = lower value 0.975 | locus YIL066C, strain RNR3, stronger effect = lower value 0.983 | locus YIL073C, strain SPO22, stronger effect = lower value 0.923 | locus YIL125W, strain kgd1, stronger effect = lower value 0.986 | locus YIR030C, strain dcg1, stronger effect = lower value 0.982 | locus YJL092W, strain hpr5, stronger effect = lower value 0.999 | locus YJL095W, strain BCK1 (second series), stronger effect = lower value 0.987 | locus YJL095W, strain BCK1, stronger effect = lower value 1.05 | locus YJL115W, strain asf1, stronger effect = lower value 0.987 | locus YJL129C, strain trk1, stronger effect = lower value 0.962 | locus YJL134W, strain LCB3, stronger effect = lower value 0.982 | locus YJL154C, strain vps35, stronger effect = lower value 0.987 | locus YJL164C, strain tpk1, stronger effect = lower value 1 | locus YJL166W, strain qcr8, stronger effect = lower value 0.995 | locus YJL168C, strain set2, stronger effect = lower value 0.985 | locus YJL187C, strain SWE1 (second series), stronger effect = lower value 1.01 | locus YJL187C, strain SWE1, stronger effect = lower value 0.983

Reference: PubChem BioAssay AID1159580 (chemical genetic matrix, 2015)
